Source: PubChem BioAssay
B2AR arrestin = beta2AR (human) beta-arrestin recruitment activity. P07550. beta-arrestin recruitment to beta2AR, cell-based reporter. Potency, µM (highest dose often 46.1 µM), usual class: activators. AID 492947. actives 0.02% (n = 330,000); also: nearly all actives have a fitted effect of over 65% in size
Target sequence (P07550 whole entry, looked up): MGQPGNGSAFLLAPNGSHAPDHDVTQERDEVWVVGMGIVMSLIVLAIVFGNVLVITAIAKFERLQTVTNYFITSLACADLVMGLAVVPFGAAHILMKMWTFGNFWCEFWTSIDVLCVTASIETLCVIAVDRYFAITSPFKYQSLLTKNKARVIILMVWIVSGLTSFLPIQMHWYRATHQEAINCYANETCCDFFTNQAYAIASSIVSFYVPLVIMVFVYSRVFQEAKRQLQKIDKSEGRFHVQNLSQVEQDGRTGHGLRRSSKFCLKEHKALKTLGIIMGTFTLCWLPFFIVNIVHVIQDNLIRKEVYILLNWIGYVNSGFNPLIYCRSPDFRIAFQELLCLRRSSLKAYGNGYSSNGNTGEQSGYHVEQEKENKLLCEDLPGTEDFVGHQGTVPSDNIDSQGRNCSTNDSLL
GAA inh = alpha-glucosidase (human) inhibition; P10253; purified human GAA, 4-MU-alpha-glucoside fluorescence; Potency, µM (series often up to 76.9 µM), hits mostly inhibitors; actives 0.005% (n = 200,000)
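Fluorescence at Ex 365/Em 440 nm from 4-methylumbelliferone reported enzyme activity after 20 min at room temperature. Reactions used 4 nM enzyme and 400 uM substrate at pH 5.0; curves fitted with the Hill equation.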
GAA glycogen mod = alters human alpha-glucosidase cleavage of glycogen; recombinant GAA, glycogen substrate, Amplex Red glucose oxidase fluorescence; Potency, µM (doses to about 76.4 µM), actives largely listed as inhibitors; actives 0.38% (n = 300,000);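 also: the screen sought inhibitors and activators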
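qHTS, 1536-well; enzyme 4 nM final; cpd up to 77 uM; substrate bovine liver glycogen 30 ug; 50 mM citrate/phosphate pH 5.0, 0.01% Tween-20; 37 C, 40 min; Amplex Red detection 45 min RT; Hill fit → AC50.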
Coupling enz = coupling enzyme interference in Giardia aldolase counter-screen; coupling enzyme system counterscreen, AmpLite Red fluorescence; activity change, negative = inhibition, % at 58.2 µM, hits read low; actives 0.67% (n = 290,000); AID 2472; in the data active = activity change below about -30%
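Coupling enzymes only (glyceraldehyde-3-phosphate) + compound, at 57.5 uM final, 10 min RT; add substrate/coupling/AmpLite Red mix, 20 min RT; fluorescence ex 525/em 598 nm. Actives flag coupling-system interference.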
aGlu spleen mod = lysosomal alpha-glucosidase (human) modulation. P10253. AID 2112. Potency, µM (highest dose often 79.9 µM), most hits filed as inhibitors. actives 0.006% (n = 240,000). human spleen homogenate, 4-MU-alpha-glucoside fluorescence
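AC50 values come from Hill-equation fits of concentration-response data, normalized to no-enzyme and full-activity controls. Enzyme source: 1 ug human spleen homogenate; 1 mM fluorogenic 4-MU glucoside, pH 5.0 citrate buffer, 37 C, 40 min.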
Each line names hits and unclear results; the compound was inactive in the other large screens; ! = not confirmed by another sample. In the library only some 0.85% were active in any assay of this set; here they are far more common. Unless noted, calls follow the shape of the dose curve; as a rule, active = well fitted curve in the direction sought with a large enough effect; inconclusive = small, poorly fitted or top-dose-only effect, or another doubt; inactive = no such curve, though single readings can be large; an effect the other way counts as inactive or inconclusive.

Cc1cc(C)c(S(=O)(=O)/N=C2/C=C(Sc3ncn[nH]3)C(=O)c3ccccc32)cc1C	Coupling enz -95.9
Cc1ccc(S(=O)(=O)ON=C2CCN(S(=O)(=O)c3ccccc3)CC2)cc1	none
NC(=O)C1CCCN(C(=O)c2ccc3c(c2)NC(=O)CS3)C1 (configuration not stated)	none (no result: GAA inh, GAA glycogen mod, Coupling enz, aGlu spleen mod)
CC1=C(CC(=O)c2ccc(Cl)cc2)C(=O)c2ccccc2C1=O	GAA inh inconclusive, Coupling enz -40
O=C(NCCc1ccc(F)cc1)c1ccc2c(=O)n3c(nc2c1)CCC3	none (no result: GAA inh, GAA glycogen mod, Coupling enz, aGlu spleen mod)
CCC(=O)N(c1nnc(SCC(=O)c2ccc[nH]2)s1)C1CC1	none (no result: GAA inh, GAA glycogen mod, Coupling enz, aGlu spleen mod)
C=CCC(C)(O)c1ccccc1 (configuration not stated)	none (no result: B2AR arrestin, GAA inh, GAA glycogen mod)
O=[N+]([O-])c1ccc(Oc2cccc3cccnc23)c(Cl)c1	Coupling enz -37 (no result: GAA inh, aGlu spleen mod)
Cc1c(C=O)c(Cl)n(C)c(=O)c1C#N	Coupling enz -46
Cc1cc(N/N=C/c2ccccc2)nc(NCc2ccccc2)n1	none
CCN1C(=NCCc2c[nH]c3ccccc23)N[C@@H](c2ccccc2)C(C(=O)OC)=C1C	none (no result: GAA inh, aGlu spleen mod)
N#C/C(=C\Nc1ccc2cn[nH]c2c1)c1nc(-c2ccccc2)cs1	none
COc1ccc(OC)c(Nc2nc(=O)c3cccnc3s2)c1	GAA inh inconclusive, GAA glycogen mod 28.2µM
CC(=O)N1CCN(c2ccc(NCc3ccccc3)cc2)CC1	GAA glycogen mod 14µM
COc1ccc(Br)cc1/C=N/NC(=O)CNC(=O)C1COc2ccccc2O1 (configuration not stated)	Coupling enz -41 (no result: GAA inh, GAA glycogen mod, aGlu spleen mod)
COC(=O)[C@@H]1[C@H]2C[C@H]3c4[nH]c5ccccc5c4CCN3C[C@H]2CC[C@@H]1O	none (no result: B2AR arrestin, GAA inh, GAA glycogen mod, Coupling enz)
N#C/C(=C\Nc1ccc2cn[nH]c2c1)c1nc(-c2ccc(Cl)cc2)cs1	Coupling enz -35
COCCNC(=O)c1c(N)n(-c2ccccc2)c2nc3ccccc3nc12	GAA inh inconclusive
Cc1[nH][nH]c(=O)c1C(c1ccc(-c2ccc(Cl)c(C(=O)O)c2)o1)c1c(C)[nH][nH]c1=O	GAA glycogen mod inconclusive, Coupling enz -48
COc1cccc(N2C(=O)CC(Nc3ccc(N4CCOCC4)cc3)C2=O)c1 (configuration not stated)	GAA glycogen mod 3.5µM
Brc1ccc(-c2cn3nc4c(nc3n2)CCCC4)cc1	none
CCC1=Nc2cc(C(=O)NC3CCC(C)CC3)ccc2Sc2ccc(C)cc21 (configuration not stated)	none (no result: B2AR arrestin, GAA inh, Coupling enz, aGlu spleen mod)
COc1cc(C)c(CNc2ccc(OC)c(OC)c2)cc1C	GAA glycogen mod inconclusive, Coupling enz -31.0
CC(=O)N1C(=O)/C(=C2\SC(=S)N(c3c(C)n(C)n(-c4ccccc4)c3=O)C2=O)c2ccccc21	GAA inh inconclusive, Coupling enz -40.3
CCOc1ccccc1C(=O)Nc1c[nH]c(=O)[nH]c1=O	Coupling enz -33 (no result: GAA inh, aGlu spleen mod)
O=C(c1ccc2c(c1)OCO2)N1CCN(c2ccccc2)CC1	none
Cc1ccc(N=Nc2c(C)[nH]n(C(N)=S)c2=O)cc1	B2AR arrestin inconclusive
Cc1cccc(NC(=O)C2CCCC2)c1	none
Nc1c(C(=O)NCCN2CCOCC2)c2nc3ccccc3nc2n1-c1ccccc1	GAA inh inconclusive, Coupling enz -30, aGlu spleen mod inconclusive
